# MCF10A rereplic: inducers of DNA re-replication in MCF 10A breast cells; MCF 10A DNA re-replication, Hoechst nuclear intensity, 48 h; Potency, µM (doses to about 46.1 µM), for inactives: top-dose activity, positive = re-replication, hits mostly activators; 2.9% of 350,000 active; further: potency means the concentration at half of the fitted maximal effect; % of control where 0% means no effect; nearly all actives have a fitted effect of over 50% in size
# KB-3-1 cytotox: KB-3-1 parental cell cytotoxicity; KB-3-1 viability, CellTiter-Glo ATP luminescence, 72 h; AID 1347075; Potency, µM (series often up to 46.1 µM), actives largely listed as cytotoxic; 1.4% of 400,000 active; further: potency means the concentration at half of the fitted maximal effect; on the % scale 0 is the no-effect control and ±100 the full control effect; nearly all actives have a fitted effect of over 60% in size
#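 Cytotoxicity in the drug-sensitive parental line KB-3-1 was scored as loss of CellTiter-Glo luminescence following 72 h incubation with compound. Values come from curve fitting of normalized concentration-response data.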
# KB-V1 cytotox: kills drug-selected multidrug resistant KB-V1 cells; KB-V1 MDR cells viability, CellTiter-Glo, 72 h; Potency, µM (top dose mostly 46.1 µM), hits mostly cytotoxic; 3.4% of 400,000 active; AID 1347076; further: potency means the concentration at half of the fitted maximal effect; on the % scale 0 is the no-effect control and ±100 the full control effect; nearly all actives have a fitted effect of over 60% in size
#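 KB-V1 cells (P-gp-expressing MDR subline of KB-3-1) in phenol-red-free DMEM with 10% FBS were exposed to library compounds over a concentration series for 72 h at 37 degrees C. Viability read by CellTiter-Glo luminescence; concentration-effect curves fitted after normalization.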
# SW480 rerep: inducers of DNA re-replication in SW480 colon cancer cells; SW480 DNA re-replication, Hoechst DNA content imaging, 48 h; Potency, µM (doses to about 46.1 µM), for inactives: top-dose re-replication activation, actives largely listed as activators; 1.8% of 340,000 active; AID 624297; further: potency means the concentration at half of the fitted maximal effect; % of control where 0% means no effect; nearly all actives have a fitted effect of over 55% in size
#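 Image-based DNA-content assay: after two days of treatment, nuclei were labelled with the DNA dye Hoechst and imaged, and hits were compounds raising the count of nuclei showing high fluorescence intensity.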
# IL1B secr inh: inhibitors of inflammasome signaling (IL-1 beta secretion). AID 743279. 4.7% of 360,000 active. activity change, % at 57.5 µM. THP-1 LPS/ATP IL-1B secretion, AlphaLISA, 16 h; hits give low values; in the data active means activity change below about -50%; inconclusive means mostly about -30% to -49%; further: on the % scale 0 is the no-effect control and ±100 the full control effect
#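 THP-1 cells pretreated 1 hr with compounds (up to 57.5 uM final), then stimulated with LPS (250 ng/mL final) plus ATP (1.25 mM final); secreted IL-1B measured by AlphaLISA after 16 hr, decreased signal indicating inhibition.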
# Starred values were filed as active, the others as inactive; i = inactive; ? = inconclusive; . = no result given. Compounds with a hit are over-represented: about 9.9% of the library has one in this group of screens. Unless noted, the call rests on the fitted dose curve; in most records, active means well fitted curve in the direction sought with a large enough effect; inconclusive means small, poorly fitted or top-dose-only effect, or another doubt; inactive means no such curve, though single readings can be large; an effect the other way counts as inactive or inconclusive.
SMILES,MCF10A rereplic,KB-3-1 cytotox,KB-V1 cytotox,SW480 rerep,IL1B secr inh
CC(OC(=O)c1cccc(S(=O)(=O)Nc2cccc(C(F)(F)F)c2)c1)C(=O)Nc1ccc2c(c1)OCCO2 (stereo not drawn),?,?,14.6µM*,7.7%,-3.7
CNc1nc(N)c([N+](=O)[O-])c(Nc2cccc(F)c2)n1,-0.5%,i,i,18.4µM*,10.2
CC(C)c1ccc(NC(=O)c2ccccc2NC(=O)C2CCCCC2C(=O)O)cc1 (stereo not drawn),-8.2%,i,i,-1.8%,-18.4
COC(=O)C1CCc2c(ccc3c2CCCC3)C1=O (stereo not drawn),-14.3%,?,i,-7.0%,-12.7
CCCn1c2ccc(C)cc2c2nnc(SCCN3CCCCC3)nc21,?,i,i,?,-66.3*
CC(=O)c1c(C)nc2ccccc2c1N,8.5%,i,i,1.8%,-1.1
Cc1onc(-c2ccccc2Cl)c1C(=O)OCC(=O)Nc1ccc2c(c1)OCO2,13.6%,i,i,15.2%,-16.9
CCn1c(=O)c(C(=O)Nc2ccc(C(C)=O)cc2)nc2ccccc21,.,i,i,.,.
Cc1ccc(NC(=O)c2ccccc2NS(=O)(=O)c2ccc(Cl)s2)cc1S(=O)(=O)N1CCOCC1,7.31µM*,i,20.6µM*,1.9%,?
NS(=O)(=O)c1cccc(NC(=O)COC(=O)C2(c3cccc(F)c3)CCCC2)c1,0.3%,i,i,-3.4%,-53.1*
COc1ccc(-c2cc(C(=O)N3CCCCCC3)c3ccccc3n2)cc1,13.0%,i,?,?,-6.0
COc1ccc(C(=O)C2CCCN(Cc3ccc4nonc4c3)C2)cc1OC (stereo not drawn),5.3%,i,i,-3.9%,-18.1
O=C1/C(=C/c2ccccc2F)SC(=S)N1CCC(=O)N1CCCCC1CCO (stereo not drawn),23.1µM*,?,i,?,-99.2*
CCn1c(=O)cc(SCC(=O)N(C)Cc2ccccc2)c2ccccc21,-0.4%,i,4.61µM*,-8.6%,?
O=C(Nc1ccc(F)cc1)NC1(C(=O)NCc2ccc3c(c2)OCO3)CCCCC1,?,i,16.4µM*,0.2%,-10.3
CC[C@]1(c2cccc(C)c2)C(=O)N(C(=O)OC)N1C(=O)OC,?,i,i,0.8%,-105.0*
CCC(=O)N1CCc2cc(S(=O)(=O)NCCC(=O)NCc3ccc(C)cc3)ccc21,.,i,i,.,.
Cc1nc2ccccn2c1C(=O)CSc1cccc(Cl)c1,2.1%,i,i,1.3%,-69.6*
Cc1ccc(N2CCN(C(=O)c3cc(-c4ccc(F)cc4)[nH]c3C)CC2C)cc1 (stereo not drawn),16.3%,?,?,4.7%,-59.4*
Cc1c(Cl)c([N+](=O)[O-])nn1CCCC(=O)Nc1cc(Oc2ccccc2)cc([N+](=O)[O-])c1,-1.5%,i,?,-18.6%,20.8
Cc1ccc(C(=O)Nc2nc(-c3ccco3)c(-c3ccco3)s2)o1,?,i,i,2.7%,-57.1*
O=C(C1CCN(S(=O)(=O)c2ccc(F)cc2)CC1)N1CCCC(C(F)(F)F)C1 (stereo not drawn),14.6%,i,i,-9.2%,1.6
O=C1CCCC2=C1C(c1ccc(O)cc1)c1c(ccc3ccccc13)N2 (stereo not drawn),16.4µM*,i,i,?,-17.3
CC(=O)Nc1ccc(/C=C/c2ccncc2)cc1,.,?,i,.,.
COc1cc(/C=C/C(=O)OCC(=O)c2ccc3c(c2)NC(=O)CO3)ccc1OC(F)F,1.4%,i,i,26.3%,32.7
COC(=O)C1=CN(c2ccc(F)cc2)C(N)=C(C#N)C1c1cccc(F)c1 (stereo not drawn),.,?,8.2µM*,.,-16.4
COc1ccc(Br)cc1CN1CCCC(C(=O)N2CCCCC2)C1 (stereo not drawn),15.0%,i,i,1.6%,-3.1
CCc1cccc(C)c1NS(=O)(=O)c1ccc(-n2cccn2)cc1,.,i,i,.,.

# Screens from PubChem.
